# Laboratory results from PubChem BioAssay.
# Activity calls are given as the source filed them. Unless noted, no rule for the calls is given here.
# What was measured:
# [1] = test system: Wnt5a (protein binding on small-molecule microarray); assay: small molecules binding Wnt5a protein – biophysical, small-molecule microarray, 635/667 nm fluorescence, primary screen (AID 1142); conditions: 635 nm fluorescence, higher = more signal;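 also: fluorescence read at 667 nm with signal to noise per printed feature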
# [2] = ATP-based viability of Huh7 replicon cells – cell-based, CellTiter-Glo luminescence, basal, 48 h, cytotoxicity control for HCV replication inhibitor project, primary screen (AID 1143); conditions: higher = more signal, called active from +8 up or from −8 down;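 also: Huh7 hepatoma cells carrying a hepatitis C replication reporter with no stimulus; test concentration not given here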
# [3] = Pseudomonas biofilm growth suppression – PAO1 strain, BacTiter-Glo luminescence, LB-PBS, primary screen (AID 1144); conditions: P. aeruginosa PAO1 biofilm, 12 h, higher = more signal
# [4] = basal CRE-LacZ reporter activity in PC12 – cell-based, unstimulated, primary screen (AID 1145); conditions: no forskolin, luminescence, 4.5 h, higher = more signal, called active from +8 up or from −8 down
# [5] = forskolin-driven CRE-LacZ activity in PC12 – cell-based, CRE-LacZ reporter, forskolin-stimulated, primary screen (AID 1146); conditions: luminescence, 4.5 h, higher = more signal, called active from +8 up or from −8 down;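 also: PC12 cells with 6xCRE LacZ reporter stimulated by forskolin 10 µM; beta-galactosidase reporter signal reflecting CREB driven transcription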
# [6] = target: Streptavidin (Streptomyces avidinii) (UniProt P22629); assay: compounds binding control protein streptavidin – biophysical, small-molecule microarray, 635/667 nm fluorescence, artefact control for SMM compound annotation, primary screen (AID 1147); conditions: higher = more signal;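 also: signal reflects streptavidin binding to arrayed compounds as a control protein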
# [7] = probe aInhba binding on compound microarray – biochemical, small-molecule microarray, 635/667 nm fluorescence, primary screen (AID 1148); conditions: higher = more signal;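 also: score merges 667nm spot fluorescence with signal-to-noise for antibody binding to printed compounds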
# [8] = target: Torsin-1A (Homo sapiens) (UniProt O14656); assay: TOR1A wild-type binding on microarray – cell lysate, small-molecule microarray, lysate, 635/667 nm, primary screen (AID 1149); conditions: COS7 hTOR1A-WT lysate, 635 nm fluorescence, higher = more signal
# [9] = target: Torsin-1A (Homo sapiens) (UniProt O14656); assay: torsin A mutant lysate binding on microarrays – cell lysate, small-molecule microarray, COS7 lysate, 635/667 nm fluorescence, primary screen (AID 1150); conditions: COS7 hTOR1A mutant lysate, 635 nm fluorescence, higher = more signal;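 also: score pools 667 nm emission and signal to noise measuring lysate protein binding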
# [10] = test system: Sonic hedgehog protein (Shh); assay: Sonic hedgehog microarray binding compounds – biochemical, small-molecule microarray, 635/667 nm fluorescence, primary screen (AID 1151); conditions: 635 nm fluorescence, higher = more signal;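 also: Shh protein binding to compounds spotted on small-molecule microarray slides; score combines spot fluorescence intensity with signal-to-noise across triplicate slides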
# [11] = optical density shifts of acrAB sulA E. coli – strain DRC41, OD650, 48 h, E. coli filamentation inducer project, primary screen (AID 1152); conditions: higher = more signal, called active from +8 up or from −8 down;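 also: E. coli MC1000 strain DRC41 lacking acrAB efflux pump and sulA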
# [12] = probe aLefty1 binding on compound microarray – biochemical, small-molecule microarray, 635/667 nm fluorescence, primary screen (AID 1153); conditions: higher = more signal;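 also: score merges spot fluorescence with signal-to-noise ratio from the scanned slide images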
# [13] = plasmodial surface anion channel blockers, osmotic lysis – cell-based, P. falciparum Indochina, OD700, 1 h, primary screen (AID 1154); conditions: P. falciparum Indochina infected RBC osmotic lysis, higher = more signal, called active from +8 up or from −8 down
# [14] = plasmodial surface anion channel blockers, osmotic lysis – cell-based, P. falciparum Indochina, OD700, 2 h, primary screen (AID 1155);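 also: lysis reports solute entry through the parasite surface anion channel PSAC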; conditions: P. falciparum Indochina infected erythrocytes, higher = more signal, called active from +8 up or from −8 down
# [15] = changes in parasitized red cell lysis, either direction – P. falciparum Indochina, OD700, 3 h, PSAC antagonist project, primary screen (AID 1156); conditions: P. falciparum-infected erythrocytes, osmotic lysis, higher = more signal, called active from +8 up or from −8 down
# [16] = plasmodial surface anion channel blockers, osmotic lysis – cell-based, P. falciparum Indochina, OD700, 18 h, primary screen (AID 1157); conditions: P. falciparum Indochina infected erythrocytes, osmotic lysis OD700, 18 h; higher = more signal, called active from +8 up or from −8 down
# [17] = S6 kinase pathway phospho-S6 level changes – cell-based, A549, cytoblot, luminescence, serum-stimulated, primary screen (AID 1158); conditions: 5 h, higher = more signal;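 also: serum-stimulated A549 lung adenocarcinoma cells; signal is phosphorylated S6 detected by cytoblot immunostaining with HRP secondary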
# [18] = target: NADPH oxidase 2 (Homo sapiens) (UniProt P04839); assay: compounds shifting NOX2 Amplex Red fluorescence – cell-based, HEK293-NOX2, PMA-stimulated, NOX inhibitor project, primary screen (AID 1159); conditions: 45 min, higher = more signal, called active from +8 up or from −8 down; also: test concentration not given here
# [19] = target: NADPH oxidase 4 (Homo sapiens) (UniProt Q9NPH5); assay: compounds shifting NOX4 Amplex Red fluorescence – cell-based, HEK293-NOX4, tetracycline-induced, NOX inhibitor project, primary screen (AID 1160); conditions: HEK293-NOX4, Amplex Red H2O2 fluorescence, 45 min; higher = more signal, called active from +8 up or from −8 down
# [20] = target: NADPH oxidase 5 (Homo sapiens) (UniProt Q96PH1); assay: compounds shifting NOX5 Amplex Red fluorescence – cell-based, HEK293-NOX5, NOX inhibitor project, primary screen (AID 1161); conditions: HEK293-NOX5, ionomycin, 45 min, higher = more signal
# Sequence of NADPH oxidase 5 (Homo sapiens) (Q96PH1 whole entry, looked up): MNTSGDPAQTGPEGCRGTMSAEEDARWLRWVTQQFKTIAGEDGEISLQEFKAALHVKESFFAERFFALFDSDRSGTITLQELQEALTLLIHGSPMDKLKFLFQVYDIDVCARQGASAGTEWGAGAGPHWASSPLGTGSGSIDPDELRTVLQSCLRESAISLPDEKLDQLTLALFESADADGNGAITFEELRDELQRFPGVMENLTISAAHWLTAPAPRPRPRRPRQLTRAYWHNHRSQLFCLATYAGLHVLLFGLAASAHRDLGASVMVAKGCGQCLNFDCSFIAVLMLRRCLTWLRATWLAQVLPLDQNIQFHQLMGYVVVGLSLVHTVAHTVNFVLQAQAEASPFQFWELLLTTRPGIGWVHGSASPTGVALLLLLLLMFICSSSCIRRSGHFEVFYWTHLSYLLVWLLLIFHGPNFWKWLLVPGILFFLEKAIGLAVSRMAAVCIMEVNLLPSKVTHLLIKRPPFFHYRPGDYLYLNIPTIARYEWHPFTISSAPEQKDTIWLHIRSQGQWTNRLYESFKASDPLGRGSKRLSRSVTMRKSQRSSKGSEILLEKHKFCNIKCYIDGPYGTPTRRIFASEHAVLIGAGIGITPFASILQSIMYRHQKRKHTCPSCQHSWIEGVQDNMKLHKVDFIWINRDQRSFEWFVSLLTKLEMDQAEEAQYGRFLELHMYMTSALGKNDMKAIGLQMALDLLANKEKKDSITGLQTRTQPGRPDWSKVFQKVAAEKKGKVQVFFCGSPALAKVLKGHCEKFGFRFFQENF
# Sequence of Streptavidin (Streptomyces avidinii) (P22629 whole entry, looked up): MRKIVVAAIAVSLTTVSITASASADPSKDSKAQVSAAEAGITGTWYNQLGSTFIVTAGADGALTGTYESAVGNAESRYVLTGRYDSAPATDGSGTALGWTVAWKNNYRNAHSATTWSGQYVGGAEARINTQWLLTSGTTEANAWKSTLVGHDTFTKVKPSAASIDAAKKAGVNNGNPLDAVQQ
# Sequence of NADPH oxidase 4 (Homo sapiens) (Q9NPH5 whole entry, looked up): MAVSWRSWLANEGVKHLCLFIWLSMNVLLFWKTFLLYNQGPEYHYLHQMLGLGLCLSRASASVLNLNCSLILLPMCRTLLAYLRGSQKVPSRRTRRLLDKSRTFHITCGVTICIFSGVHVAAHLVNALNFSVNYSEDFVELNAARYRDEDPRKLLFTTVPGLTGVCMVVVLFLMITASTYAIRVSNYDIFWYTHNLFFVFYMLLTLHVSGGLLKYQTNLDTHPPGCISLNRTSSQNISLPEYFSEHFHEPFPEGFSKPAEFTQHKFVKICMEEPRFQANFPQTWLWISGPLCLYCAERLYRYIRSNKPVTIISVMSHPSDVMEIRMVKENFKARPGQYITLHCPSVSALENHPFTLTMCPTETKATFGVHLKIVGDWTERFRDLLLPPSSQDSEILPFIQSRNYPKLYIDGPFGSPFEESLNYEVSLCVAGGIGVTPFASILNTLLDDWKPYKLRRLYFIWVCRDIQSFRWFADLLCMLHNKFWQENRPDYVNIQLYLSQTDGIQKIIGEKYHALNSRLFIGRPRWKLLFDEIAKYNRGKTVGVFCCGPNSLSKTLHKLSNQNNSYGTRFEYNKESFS
# Sequence of NADPH oxidase 2 (Homo sapiens) (P04839 whole entry, looked up): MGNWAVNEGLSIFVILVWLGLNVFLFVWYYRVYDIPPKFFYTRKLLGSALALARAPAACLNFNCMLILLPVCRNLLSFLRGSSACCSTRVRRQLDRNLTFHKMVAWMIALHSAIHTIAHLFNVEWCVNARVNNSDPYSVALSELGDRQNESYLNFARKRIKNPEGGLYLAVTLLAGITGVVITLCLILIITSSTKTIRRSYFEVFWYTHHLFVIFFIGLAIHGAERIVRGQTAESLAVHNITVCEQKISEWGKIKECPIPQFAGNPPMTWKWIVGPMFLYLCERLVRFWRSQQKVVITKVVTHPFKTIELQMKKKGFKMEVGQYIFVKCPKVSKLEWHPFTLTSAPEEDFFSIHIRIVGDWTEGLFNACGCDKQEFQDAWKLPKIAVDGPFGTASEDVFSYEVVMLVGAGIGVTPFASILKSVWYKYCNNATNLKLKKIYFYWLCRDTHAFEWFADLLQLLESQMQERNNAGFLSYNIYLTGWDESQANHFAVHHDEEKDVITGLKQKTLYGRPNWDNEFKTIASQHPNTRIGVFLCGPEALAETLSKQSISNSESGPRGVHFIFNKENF
# Sequence of Torsin-1A (Homo sapiens) (O14656 whole entry, looked up): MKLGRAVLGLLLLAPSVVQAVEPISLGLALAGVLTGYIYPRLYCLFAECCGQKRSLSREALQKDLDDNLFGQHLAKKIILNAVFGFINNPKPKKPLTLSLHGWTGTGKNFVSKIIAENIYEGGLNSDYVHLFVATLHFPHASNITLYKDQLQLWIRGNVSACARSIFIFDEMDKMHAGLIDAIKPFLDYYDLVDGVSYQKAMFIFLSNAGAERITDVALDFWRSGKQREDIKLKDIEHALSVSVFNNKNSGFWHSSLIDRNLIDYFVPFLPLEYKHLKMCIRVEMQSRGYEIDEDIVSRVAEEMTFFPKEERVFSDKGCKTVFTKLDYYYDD
SMILES,composite z-score [1],z-score [2],z-score [3],z-score [4],z-score [5],composite z-score [6],composite z-score [7],composite z-score [8],composite z-score [9],composite z-score [10],z-score [11],composite z-score [12],z-score [13],z-score [14],z-score [15],z-score [16],z-score [17],z-score [18],z-score [19],z-score [20]
COC(=O)CC=C[C@H](C)[C@@H](OCc1ccccc1Br)C(C)C,-0.106,0.298 (inactive),-0.643 (inactive),0.194 (inactive),0.615 (inactive),0.228,-0.128,0.066,0.674,0.438,0.358 (inactive),-0.149,0.644 (inactive),0.673 (inactive),1.01 (inactive),0.589 (inactive),0.104,1.04 (inactive),0.478 (inactive),0.457
C=CCC(OC(C)=O)[C@@H]1[C@@H](N(Cc2cc3ccccc3o2)C(=O)Cc2ccc(F)cc2)c2cc(OCCCO)ccc2N1C(=O)Cc1ccc(OC)cc1 (stereo not given in full),-0.368,-0.276 (inactive),0.00133 (inactive),1.27 (inactive),0.515 (inactive),0.0444,-0.045,-0.499,-0.522,0.603,-0.778 (inactive),-0.06,1.05 (inactive),0.172 (inactive),-0.67 (inactive),-0.133 (inactive),-0.597,0.2 (inactive),0.727 (inactive),-0.743
CCOC(=O)[C@H](Cc1ccccc1)NC(=O)CCC1CC(OC(=O)NCc2ccc3c(c2)OCO3)CC2(CCCC(COC(=O)NCC3CCCCC3)O2)O1 (stereo not given in full),0.0472,-0.734 (inactive),-0.0126 (inactive),-0.613 (inactive),-0.177 (inactive),0.592,-0.0289,-0.407,0.538,1.36,-0.251 (inactive),0.171,0.732 (inactive),0.45 (inactive),-0.235 (inactive),0.297 (inactive),0.236,1.51 (inactive),0.737 (inactive),0.909
COC(=O)[C@@H]1N=C(c2ccc(OCCCO)cc2)O[C@@H]1c1ccccc1N=[N+]=[N-],0.122,-2.72 (inactive),-0.943 (inactive),1.7 (inactive),-0.826 (inactive),0.937,0.168,0.131,0.51,-0.0259,0.666 (inactive),0.309,29.3 (active),25.8 (active),1.88 (inactive),5.77 (inactive),1.24,-1.24 (inactive),-0.0584 (inactive),-2.26
CC(=O)OC[C@H]1O[C@H](CCON=C(C)CCN2CCc3nc(-c4ccccc4)c(-c4ccccc4)cc3C2)C=C[C@@H]1OC(C)=O,-0.192,-1.04 (inactive),0.23 (inactive),4.88 (inactive),0.0929 (inactive),0.316,0.156,0.0622,0.407,0.287,-0.132 (inactive),0.0446,2.65 (inactive),0.452 (inactive),0.676 (inactive),0.148 (inactive),-0.166,-2.87 (inactive),-0.455 (inactive),-2.78
COc1ccc(O[C@H]2C=C[C@@H](c3ccccc3)O[C@@H]2COC(=O)CCC(C)=NO[C@H](C)c2cn([C@@H]3COC[C@H]3O)nn2)cc1,0.276,-3.36 (inactive),-1.39 (inactive),5.66 (inactive),0.867 (inactive),2.18,-0.103,0.249,0.419,0.754,0.451 (inactive),-0.0501,5.05 (inactive),0.0624 (inactive),1.63 (inactive),-0.908 (inactive),0.607,-4.13 (inactive),-0.691 (inactive),-4.98
CO[C@@H]1COC(=O)CCC[C@@H](C)[C@H](OC)COC(=O)CCC[C@H]1C,-0.0665,-0.459 (inactive),-0.276 (inactive),-0.152 (inactive),0.273 (inactive),0.0601,-0.0405,0.978,0.662,0.533,-0.665 (inactive),-0.0933,0.553 (inactive),0.637 (inactive),0.719 (inactive),0.49 (inactive),-0.918,0.545 (inactive),0.567 (inactive),0.031
CC(C)=CCCC(C)=CCON=C1C[C@@H](O)[C@@H](O)[C@@H]2[C@@H]3C(=O)N(C[C@@H]4CCCO4)C(=O)[C@@H]3CC[C@@H]12,0.311,-0.678 (inactive),0.518 (inactive),-0.659 (inactive),-0.227 (inactive),-0.0996,-0.0933,2.06,2.01,1.73,0.381 (inactive),0.0371,1.53 (inactive),0.767 (inactive),0.369 (inactive),0.549 (inactive),-0.622,0.752 (inactive),0.604 (inactive),0.0838
COCCOC(=O)N1C(=O)[C@@]2(c3cc(C#CCNC(N)=O)ccc31)[C@H](c1ccc(O)cc1)N1[C@H](c3ccccc3)[C@H](c3ccccc3)OC(=O)[C@H]1[C@@H]2C(=O)N1CCCCCCC1,0.272,-0.446 (inactive),-0.945 (inactive),-1.57 (inactive),0.357 (inactive),0.445,-0.186,0.4,0.527,1.65,0.455 (inactive),-0.0779,1.04 (inactive),0.656 (inactive),-0.0303 (inactive),0.411 (inactive),0.0352,1.49 (inactive),-1.04 (inactive),1.48
